Experimental data taken from the supplement of paper PMC3334620.
Whole data set: some 33,000 sequences, median “E-score (-0.5 to 0.5)” near -0.016, cut for the highest 2% near 0.31. The list comes from a sample in which the highest values are over-represented; it also holds similar and randomly drawn sequences.

The sequences below were run against Cst6 (UniProt P40535) (assay: PBM E-score (8-mer binding enrichment) (E-score (-0.5 to 0.5)); higher = stronger / more preferred TF binding). Conditions: protein concentration: 200 nM; construct: GST-DNA-binding domain.
Sequence of UniProt P40535 (P40535 whole entry, the tested form may be a part): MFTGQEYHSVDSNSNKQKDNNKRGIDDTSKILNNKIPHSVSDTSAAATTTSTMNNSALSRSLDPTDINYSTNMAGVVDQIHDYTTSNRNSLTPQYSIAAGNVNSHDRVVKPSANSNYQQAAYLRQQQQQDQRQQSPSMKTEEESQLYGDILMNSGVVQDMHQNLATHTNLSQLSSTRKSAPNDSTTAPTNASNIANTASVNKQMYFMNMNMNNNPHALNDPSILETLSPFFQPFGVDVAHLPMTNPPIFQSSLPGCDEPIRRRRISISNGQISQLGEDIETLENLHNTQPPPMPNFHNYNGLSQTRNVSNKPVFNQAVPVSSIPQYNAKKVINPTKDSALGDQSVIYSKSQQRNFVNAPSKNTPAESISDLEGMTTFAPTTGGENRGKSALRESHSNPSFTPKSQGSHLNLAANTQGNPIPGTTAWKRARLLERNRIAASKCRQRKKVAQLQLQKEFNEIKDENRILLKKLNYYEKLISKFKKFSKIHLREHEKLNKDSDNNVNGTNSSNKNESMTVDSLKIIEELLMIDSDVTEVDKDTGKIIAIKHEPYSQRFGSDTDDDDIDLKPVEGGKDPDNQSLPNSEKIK
Method: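 Universal 'all 10-mer' protein binding microarrays (Agilent AMADID 015681) probed with GST-tagged S. cerevisiae TFs (full-length or DBD) made by in vitro transcription/translation (PURExpress), about 100-200 nM. Bound TF was detected with fluorescent anti-GST. Each ungapped 8-mer (which stands for itself and its reverse complement) is scored by the PBM enrichment score (E-score), a modified Wilcoxon-Mann-Whitney statistic from -0.5 to +0.5, computed with the Universal PBM Analysis Suite. Scale: above 0.35 generally sequence-specific binding.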

Sequence	PBM E-score
AGTCATCA	0.0814
CCTCGTCC	-0.35
CATCCTAC	-0.0877
AACTGAAG	0.0725
ATGATGTG	0.333
CAAAAAAG	0.254
GAGATGTA	0.0936
GTCATTGA	0.391
TAAAGTCA	0.0375
CGCTGGAC	-0.297
GCAGGCAA	-0.0304
ATCATACA	0.268
AACTAAGG	0.0828
ACACACAC	0.0991
ACCGTCAA	0.159
ACCAGCAT	-0.104
ATACGTAT	0.376
GCTTCGAA	-0.0925
AGGTGCGA	-0.148
GGACGTAC	-0.065
AGCCAAAG	-0.114
AATATGAT	0.233
TGCCATAA	0.00753
CGTATGAC	0.443
GCCATGAC	0.284

Sequence	PBM E-score
ACGACGTC	0.218
GAAATGAA	0.237
AATTCGCT	0.238
CGACGGAA	-0.188
CGTGTGAG	0.0162
CGTCAGAA	0.286
CACGGCAA	0.302
CATACGAA	0.154
ACAATGAG	-0.0976
GATAAGAA	0.291
AAGGGGCA	-0.178
CCGTATAC	-0.015
GTCTCCCA	-0.244
CCGGTAGA	-0.132
ACGGCATG	0.126
ATTCTGGA	0.122
ATTGGCGC	0.0493
AATAATCA	0.209
ACACGTCT	0.0155
AACGTAAA	0.274
GTCATCGA	0.348
AAACAGGA	0.0722
CCAGCTCA	-0.146
TAAGATAA	0.159
AGTTGCTG	-0.0492

Sequence	PBM E-score
ATTCGTCA	0.423
CCTCCCTC	-0.162
AGCGTCAC	0.332
TGTCAACA	0.184
CTTCACAA	-0.0895
ATGCAAAA	0.22
CCTAGTAA	-0.194
CCAAAAGA	0.207
AACTGCCT	0.129
ATTTGCTA	0.156
CCGCCGTC	0.206
CGCGCGGC	0.378
ACATCAGG	0.163
AGAGGGTG	-0.204
GCCAACCA	-0.0975
GGATGACA	0.287
GGTTGCGA	-0.0447
AATGATAA	0.347
ATTTTATG	0.248
ACGCGGCG	0.363
ACATGACG	0.435
CGATTACA	0.13
CGATTGAG	-0.0697
AACGGCGC	0.251
TAACGTAA	0.452

Sequence	PBM E-score
CACCGTCA	0.314
GGACGACA	0.0793
CTGATGAC	0.292
CAGCAGTC	-0.258
GATCATCC	-0.0712
CCTAAGCA	-0.0807
ACTCAAAC	0.158
AAGCCTGT	-0.0963
AACGTACT	0.0968
CACCTCGG	0.02
GCAATGAC	0.3
CATGACAC	0.328
AGGGCGCA	-0.0682
ATTTCAGC	0.00693
CTTACGCA	0.249
GACCTAAC	0.0894
AATGATGT	0.41
CAAATAAC	0.37
CTGACGGC	0.111
CTATATTC	0.0369
CTGATTAA	0.161
AGTAATTA	0.175
ATCCATTG	0.0328
AAACGTCA	0.463
AGTGAGAA	0.149

Sequence	PBM E-score
GAATTCAC	0.0689
CGAACGAA	0.0744
ACGGCAAA	0.28
ATAGCGGA	-0.107
TCATATAA	0.305
CAAATGAC	0.248
CCTCACGC	0.22
ATTGATGC	0.262
ACAATTAT	0.289
AACAAATA	0.242
GATGGCCC	-0.106
GTGCCGGA	-0.104
ACTCATTG	-0.129
TAACCACA	0.0592
GTCACCGA	0.426
ATTAACGC	0.0112
GCAGTTCA	0.0321
AAGTACCT	-0.196
ATCTTCTC	-0.0503
CATGATAA	0.155
ACTCACCA	0.043
CGCTGCGA	0.0077
CCATTACC	-0.00808
GGACGTGA	-0.0809
CAGTCACC	-0.113

Sequence	PBM E-score
ACTATTAC	0.201
AACTGAGC	-0.152
AGACGTCT	-0.207
AATGTCAT	0.356
ACATCACA	0.328
ACGTCGAT	0.316
TATTTCAA	0.318
CCGGCACC	-0.146
CTTTAAGC	0.0326
AGTATATG	0.111
GAGCGTCA	0.271
AATCCAAT	0.139
AATTGTTG	0.0795
ACCTTTTC	-0.133
AAATATCA	0.139
TCATGTCA	0.382
CAATGAAA	0.153
AAGGATGA	0.0593
CCATTACA	0.225
CTGACCTC	0.0456
CTGACATC	0.307
CACATCAG	-0.0727
ATATATTG	0.109
GTAACCAC	-0.0805
TATCGTCA	0.397

Sequence	PBM E-score
ACAAGTTG	-0.0486
AGGATCAG	-0.266
ATCATCAT	0.355
GAGCACCA	-0.219
CACGCATA	-0.215
AAAATGAC	0.327
GCGGTGCC	-0.0111
AATCCACC	-0.121
AGTCGTAT	-0.0183
AATAATGT	0.181
CCTACGTC	0.305
GGTGTCTA	0.0529
AAACAAAT	0.192
GTAGATGA	0.181
AATTGCGT	0.315
ATTGCGTA	0.415
ATAAATTA	0.373
ATAAATTG	0.258
AGTCAATC	0.0291
CGCACGGC	0.375
GACATGAC	0.275
ACCGGGAG	-0.317
GGACAAAA	0.106
AGTTTGAC	0.0432
